Consider nine compounds from PubChem BioAssay (Tox21).

Test [1] is described as follows: qHTS assay to identify small molecule antagonists of the peroxisome proliferator-activated receptor delta (PPARd) signaling pathway - cell viability counter screen (AID 743213). Also: nearly all actives have a fitted effect of over 50% in size. Also: potency is read from the fitted curve at half-maximal effect. The method in brief: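 Agonist-stimulated (L165041, 300 nM final) HEK293H PPARd UAS-bla cells are exposed to compounds for 17 h at 37 C, and ATP-based luminescence (CellTiter-Glo) from the same wells reports cytotoxicity.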
(qHTS replaces the single test concentration by a dilution series.)

A short description of test [2]: qHTS assay to identify small molecule agonists of the farnesoid-X-receptor (FXR) signaling pathway - cell viability counter screen (AID 743218). Also: % is scaled to controls: 0 for no effect and ±100 for the full control effect; nearly all actives have a fitted effect of over 45% in size. In short, it runs like this: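 Parallel cytotoxicity test: compound-treated (16 h, 37 C) HEK 293T FXR-bla reporter cells were lysed with CellTiter-Glo and luminescence recorded.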
A short description of test [3]: qHTS assay to identify small molecule antagonists of the farnesoid-X-receptor (FXR) signaling pathway - cell viability counter screen (AID 743221; active = well fitted cell-killing curve with a large enough effect in the repeat runs, not every such curve was filed as active; also: % is scaled to controls: 0 for no effect and ±100 for the full control effect; nearly all actives have a fitted effect of over 50% in size). In short, it runs like this:
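GeneBLAzer FXR-UAS-bla HEK 293T cells, compound plus chenodeoxycholic acid (50 uM final), 16 h at 37 C. CellTiter-Glo added to the same wells after the beta-lactamase read; luminescence read after 30 min at room temperature as viability.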

A short description of test [4]: qHTS assay to identify small molecule agonists of the vitamin D receptor (VDR) signaling pathway - cell viability counter screen (AID 743224). Also: nearly all actives have a fitted effect of over 50% in size. Also: potency is read from the fitted curve at half-maximal effect. The method in brief:
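Plated VDR-bla cells (4 h, 37C) received compound, incubated 16 h, then LiveBLAzer substrate 2 h RT; CellTiter-Glo added afterwards, luminescence read at 30 min.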

Test [5] in a line: qHTS assay to identify small molecule antagonists of the vitamin D receptor (VDR) signaling pathway - cell viability counter screen (AID 743225). Also: nearly all actives have a fitted effect of over 50% in size. Also: potency is read from the fitted curve at half-maximal effect. In short, it runs like this: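 VDR-UAS-bla HEK 293T cells were plated and incubated 4 h at 37C, then dosed with compound plus 3 nM (final) 1-alpha,25-dihydroxyvitamin D3 for 16 h. After the 2 h beta-lactamase read, viability in the same wells was read as CellTiter-Glo luminescence after 30 min at room temperature.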

Test [6] is described as follows: qHTS assay to identify small molecule agonists of the NFkB signaling pathway - cell viability counter screen (AID 1159515; calls by dose curve; also: series mostly up to about 61 µM; % is scaled to controls: 0 for no effect and ±100 for the full control effect; nearly all actives have a fitted effect of over 55% in size). The method in brief:
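Using the same wells as the NFkB reporter read, ME-180 NFkB-bla cells given compounds for 5 hr were assessed for viability via CellTiter-Glo, with luminescence taken after a 30 min room-temperature incubation.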

The nature of test [7]: qHTS assay to identify small molecule agonists of the endoplasmic reticulum stress response signaling pathway (AID 1159516; active = well fitted activation curve with a large enough effect in the signal ratio in the repeat runs, not every such curve was filed as active; the % refers to the signal ratio; also: % is scaled to controls: 0 for no effect and ±100 for the full control effect). The method in brief: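 An ESRE-bla HeLa cell assay: compounds were pin-transferred from DMSO onto overnight-plated cells and left 5 hr at 37 C. Substrate was then loaded for 2 hr at room temperature before reading fluorescence at 460 nm and 530 nm.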

Test [8] is described as follows: qHTS assay to identify small molecule agonists of the endoplasmic reticulum stress response signaling pathway - cell viability counter screen (AID 1159517; calls by dose curve). The method in brief:
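Luminescence readout: CellTiter-Glo, 30 min RT, same wells as the ESRE-bla reporter read. HeLa ESRE-bla, 1,500 cells/well, o/n 37 C; cpd 5 hr 37 C/5% CO2.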

A short description of test [9]: qHTS assay to identify small molecule antagonists of the retinoid-related orphan receptor gamma (ROR-gamma) signaling pathway - cell viability counter screen (AID 1159520). Also: nearly all actives have a fitted effect of over 50% in size. Also: potency is read from the fitted curve at half-maximal effect. In short, it runs like this:
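Tet-on ROR gamma CHO cells (1,000/well) were plated 4 hr, given compounds in DMSO for 2 hr at 37 C, then induced with 1 uM final doxycycline for 16 hr. Viability was read as ATP by CellTiter-Glo luminescence after 30 min.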

Test [10] in a line: qHTS assay to identify small molecule agonists of the AP-1 signaling pathway (AID 1159526; calls by dose curve; also: potency is read from the fitted curve at half-maximal effect; as to activation: % is scaled to controls: 0 for no effect and ±100 for the full control effect).
In test [11] the target is Retinoic acid receptor RXR-alpha (Homo sapiens) (UniProt P19793). In words: qHTS assay to identify small molecule agonists of the RXR signaling pathway (AID 1159527; calls by dose curve; also: nearly all actives have a fitted effect of over 35% in size; also: potency is read from the fitted curve at half-maximal effect). In short, it runs like this:
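GeneBLAzer RXR-alpha-UAS-bla HEK 293T cells in 2% charcoal-stripped FBS medium were exposed to compounds for 16 hr at 37 C in agonist mode. Beta-lactamase reporter read as 460/530 nm FRET ratio after 2 hr substrate loading.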

Test [12] is described as follows: qHTS assay to identify small molecule agonists of the RXR signaling pathway - cell viability counter screen (AID 1159529). Also: nearly all actives have a fitted effect of over 50% in size. Also: potency is read from the fitted curve at half-maximal effect. In short, it runs like this: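 RXR-alpha-UAS-bla HEK 293T cells in medium with 2% charcoal-stripped FBS were pre-incubated 5 hr, then compound-treated 16 hr at 37 C. Viability was read by CellTiter-Glo luminescence in the same wells as the beta-lactamase assay, with tetraoctyl ammonium bromide as positive control.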

Test [13] can be described thus: qHTS assay to identify small molecule antagonists of the retinoid acid receptor (RAR) signaling pathway - cell viability counter screen (AID 1159551). Also: % is scaled to controls: 0 for no effect and ±100 for the full control effect; nearly all actives have a fitted effect of over 35% in size. In short, it runs like this:
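Retinol-stimulated (1 uM final) C3RL4 cells, compound 6 h, 37 C; readout CellTiter-Glo luminescence (ATP) after 30 min RT incubation.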

For test [14], the target named is Nuclear receptor ROR-gamma (Homo sapiens) (UniProt P51449). In words: qHTS assay to identify small molecule antagonists of the retinoid-related orphan receptor gamma (ROR-gamma) signaling pathway (AID 1159521; also: nearly all actives have a fitted effect of over 50% in size; also: potency is read from the fitted curve at half-maximal effect). In short, it runs like this: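 Tet-on ROR-gamma CHO cells with ROR response element-luciferase reporter; compounds added 2 hr before 1 uM doxycycline induction, then 16 hr at 37 C. Antagonism scored as decreased ONE-Glo luminescence.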

Test [15] concerns the target Vitamin D3 receptor (Homo sapiens) (UniProt P11473). Put plainly: qHTS assay to identify small molecule antagonists of the vitamin D receptor (VDR) signaling pathway (AID 743223; active = well fitted inhibition curve with a large enough effect in the signal ratio in the repeat runs, not every such curve was filed as active; the % refers to the signal ratio; also: % is scaled to controls: 0 for no effect and ±100 for the full control effect). The method in brief:
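VDR-bla cells were treated with compound plus 3 nM final 1alpha,25-dihydroxyvitamin D3 for 16 h at 37C. Beta-lactamase reporter read by B/G FRET substrate fluorescence after 2 h at room temperature. qHTS format.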

Test [16] is described as follows: qHTS assay to identify small molecule agonists of the AP-1 signaling pathway - cell viability counter screen (AID 1159525; calls by dose curve; also: nearly all actives have a fitted effect of over 55% in size; also: potency is read from the fitted curve at half-maximal effect). In short, it runs like this: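 ME-180 AP-1-bla, 2500 cells/well, Opti-MEM + 0.5% dialyzed FBS; overnight 37 °C; cpd 15-pt titration, 5 h 37 °C; CellTiter-Glo 30 min RT; luminescence read; normalised to TOAB and DMSO controls.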
Test [17] has as its target Peroxisome proliferator-activated receptor delta (Homo sapiens) (UniProt Q03181). Put plainly: qHTS assay to identify small molecule antagonists of the peroxisome proliferator-activated receptor delta (PPARd) signaling pathway (AID 743215; active = well fitted inhibition curve with a large enough effect in the signal ratio in the repeat runs, not every such curve was filed as active; the % refers to the signal ratio; also: series mostly up to about 62 µM; % is scaled to controls: 0 for no effect and ±100 for the full control effect). In short, it runs like this: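 HEK293H UAS-bla, PPARd; agonist L165041 300 nM final with cpd in DMSO; 37 C 17 h; FRET substrate, RT 2 h; fluorescence intensity.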

Where “and” joins values, the source holds several entries; their conditions need not be identical. Equal values may be shown once. Records with an inconclusive call do not appear. Where a structure was tested more than once in an assay, its records may differ in their call. Calls of active or inactive are those of the source. Unless noted, calls follow the shape of the dose curve; as a rule, active = well fitted curve in the direction sought with a large enough effect in the repeat runs; inconclusive = weak or mixed curves; inactive = no such curve, though single readings can be large; an effect the other way counts as inactive or inconclusive.

Chain of Peroxisome proliferator-activated receptor delta (Homo sapiens) (Q03181 whole entry, looked up): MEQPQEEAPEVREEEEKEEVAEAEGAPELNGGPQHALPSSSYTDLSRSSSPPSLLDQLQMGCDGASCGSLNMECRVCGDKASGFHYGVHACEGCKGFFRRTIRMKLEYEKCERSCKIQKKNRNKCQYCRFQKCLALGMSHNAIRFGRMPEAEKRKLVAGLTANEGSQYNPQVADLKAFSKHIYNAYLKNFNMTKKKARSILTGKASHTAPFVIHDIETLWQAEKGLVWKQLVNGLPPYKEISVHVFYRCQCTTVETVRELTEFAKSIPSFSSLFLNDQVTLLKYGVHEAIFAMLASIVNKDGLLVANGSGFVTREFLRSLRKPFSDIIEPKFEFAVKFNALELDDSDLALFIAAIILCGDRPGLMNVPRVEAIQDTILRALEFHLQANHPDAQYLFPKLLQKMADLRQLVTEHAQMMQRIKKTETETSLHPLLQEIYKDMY
Chain of Vitamin D3 receptor (Homo sapiens) (P11473 whole entry, looked up): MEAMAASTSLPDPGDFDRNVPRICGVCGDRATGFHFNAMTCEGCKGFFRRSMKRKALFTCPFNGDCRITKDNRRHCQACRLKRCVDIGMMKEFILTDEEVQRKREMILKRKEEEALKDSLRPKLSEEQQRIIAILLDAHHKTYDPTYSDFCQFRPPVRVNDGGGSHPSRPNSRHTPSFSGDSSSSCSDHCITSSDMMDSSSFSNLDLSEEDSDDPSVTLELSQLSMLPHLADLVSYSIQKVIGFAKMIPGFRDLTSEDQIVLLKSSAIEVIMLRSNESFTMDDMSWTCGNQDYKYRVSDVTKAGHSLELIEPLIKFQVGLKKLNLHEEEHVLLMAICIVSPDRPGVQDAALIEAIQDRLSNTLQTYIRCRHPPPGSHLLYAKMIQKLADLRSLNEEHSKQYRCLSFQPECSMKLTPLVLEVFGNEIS
Chain of Retinoic acid receptor RXR-alpha (Homo sapiens) (P19793 whole entry, looked up): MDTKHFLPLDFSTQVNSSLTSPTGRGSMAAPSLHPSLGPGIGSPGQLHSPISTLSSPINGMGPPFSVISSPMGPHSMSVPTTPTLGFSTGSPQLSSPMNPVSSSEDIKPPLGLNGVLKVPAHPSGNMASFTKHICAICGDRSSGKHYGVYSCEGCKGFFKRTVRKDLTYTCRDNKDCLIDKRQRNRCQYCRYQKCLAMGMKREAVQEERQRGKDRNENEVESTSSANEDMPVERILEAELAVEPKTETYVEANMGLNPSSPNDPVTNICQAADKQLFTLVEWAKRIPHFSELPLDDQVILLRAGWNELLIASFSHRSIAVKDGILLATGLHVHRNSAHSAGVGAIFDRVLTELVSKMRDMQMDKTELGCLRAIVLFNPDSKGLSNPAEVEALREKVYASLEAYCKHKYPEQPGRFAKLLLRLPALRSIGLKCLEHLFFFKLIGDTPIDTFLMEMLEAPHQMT

Take `O=S(=O)(O)O`: the Potency entry in test [1], in test [2], in [3], in test [4], in test [5] and in [6] was “inactive” throughout. Also, the Potency entry in [8], in [9], in test [10], in test [11], in test [12] and in [13] was “inactive” throughout. Besides, the compound was classed as inactive in test [7].

Take `CCCCCCCCCCn1cc[n+](C)c1`: the values for the Potency in [1] and in [14] were 22.1 µM (active) and 7.73 µM (active) [middle of 5 runs], respectively. The Potency result in test [3], in test [6], in test [9], in test [10], in [12] and in [13] was “inactive” in each case.

For `O=c1[nH]c(=O)n(Cl)c(=O)n1Cl`, the Potency entry in [1], in [3], in test [4], in test [5], in [6] and in test [8] was “inactive” in each case. The Potency result in test [9], in test [14], in test [10], in test [11], in [12] and in test [13] was “inactive” in each case. Besides, the result in [7] was inactive.

As to `O=[N+]([O-])O`, the Potency result in test [1], in test [3], in [4], in test [5], in test [6] and in test [8] was “inactive” each time. For the same compound, the Potency result in test [9], in test [10], in test [12] and in test [13] was “inactive” each time. Moreover, in test [7], the result was inactive. Further, in test [11], the Potency entry is “inactive and 21.9 µM (active)”.

As to `Cc1cc(Cl)ccc1OCC(=O)O`, the Potency result in test [1], in test [3], in test [15], in test [4], in test [5] and in test [6] was “inactive” throughout. In addition, the Potency entry in test [8], in [9], in test [14], in test [10], in test [11] and in test [12] was “inactive” each time. Also, the Potency entry in [13] was “inactive”. The compound was called inactive in [7].

For the compound `CCCC[n+]1ccc(C)cc1`, the Potency entry was “inactive and 43.4 µM (active)” in test [1]; “inactive and 43.4 µM (active)” in test [4]; “inactive and 48.7 µM (active)” in test [5]; “inactive and 60.8 µM (active)” in test [9]; “inactive and 48.7 µM (active)” in [16]; 13.8 µM (active) and inactive in test [10]. For the same compound, the Potency entry in test [12] was “inactive and 34.5 µM (active)”. Besides, the Potency entry in test [3], in [6], in test [8], in test [11] and in test [13] was “inactive” each time. Also, in [7], the outcome was inactive.

As for `CC(=O)O`, the Potency entry in [1], in test [2], in test [3], in [4], in test [5] and in [6] was “inactive” each time. Moreover, the Potency result in [8], in test [9], in test [10], in test [11], in [12] and in test [13] was “inactive” each time. Besides, the call in test [7] was inactive.

For the compound `C=CCOC(Cn1ccnc1)c1ccc(Cl)cc1Cl` (stereo not drawn), the Potency entry in [1], in test [3], in test [15], in test [5], in test [6] and in test [8] was “inactive” in each case. Besides, the Potency result in test [9], in test [11], in test [12] and in [13] was “inactive” throughout. The Potency was 54.9 µM (active) and inactive in [4]; 21.8 µM (active) and 29.8 µM (active) in test [14].

For the compound `O=C(O)CC(O)(CC(=O)O)C(=O)O`, the Potency result in test [1], in test [2], in test [3], in [15], in test [4] and in [5] was “inactive” each time. The Potency entry in [6], in test [8], in [9], in test [10], in test [11] and in test [12] was “inactive” in each case. Besides, the Potency result in test [13] is “inactive”. Also, the result in [17] and in test [7] was inactive.
